For nine compounds, growth results are on record in PubChem BioAssay (NCI).

The panel holds about 83,000 compounds, 20% with a hit somewhere; the sample as a whole holds those more often.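 Cells were grown in 96-well plates and exposed to the test compound at a single concentration for 48 hours; results are reported as percent growth, with values below 10 considered active.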 Unmarked numbers belong to inactive results. Activity calls are given as the source filed them.

Holding throughout (assay): NCI-60 one-dose screen, 48 h (100 = growth as untreated, 0 = no growth, -100 = all killed)
In assay [1] the test system is SK-MEL-2 melanoma. The note with it: 10 µM unless noted.
Assay [2] has as its system EKVX NSCLC. The note with it: 10 µM unless noted.
For assay [3], the system named is SN12C renal. Conditions: 10 µM unless noted.
In assay [4] the test system is UO-31 renal. The note with it: 10 µM unless noted.
Assay [5] deals with ACHN renal. The note with it: 10 µM unless noted.
The subject of assay [6] is A498 renal. The note with it: 10 µM unless noted.
Assay [7] has as its system CCRF-CEM leukemia. Conditions: 10 µM unless noted.
In assay [8] the test system is MOLT-4 leukemia. Conditions: 10 µM unless noted.
Assay [9] concerns SR leukemia. The note with it: 10 µM unless noted.
Assay [10] relates to RPMI-8226 leukemia. Conditions: 10 µM unless noted.
For assay [11], the system named is OVCAR-8 ovarian. The note with it: 10 µM unless noted.
The test system of assay [12] is OVCAR-5 ovarian. The note with it: 10 µM unless noted.
In assay [13] the test system is OVCAR-4 ovarian. Conditions: 10 µM unless noted.
Assay [14] concerns SK-OV-3 ovarian. The note with it: 10 µM unless noted.
The subject of assay [15] is IGROV1 ovarian. Conditions: 10 µM unless noted.
For assay [16], the system named is OVCAR-3 ovarian. The note with it: 10 µM unless noted.
In assay [17] the test system is HS 578T breast. The note with it: 10 µM unless noted.
For assay [18], the system named is NCI/ADR-RES ovarian. Conditions: 10 µM unless noted.
The test system of assay [19] is TK-10 renal. The note with it: 10 µM unless noted.
The subject of assay [20] is CAKI-1 renal. Conditions: 10 µM.

For `COC(=O)c1ccc2c(c1)Oc1ccc(Cl)cc1-c1cc(C)nn1-2`, the growth in [1] was 100%; in assay [2], 66.9%; in assay [3], 51.8%; in assay [4], 82.2%; in [5] it was 22.6%; in assay [6], 62.7%. The growth in assay [7] was 78.8%; in assay [8], 99.9%; in [9] it was 69.9%; in assay [10], 74.9%; in assay [11] it was 72.8%; in assay [12], 91.2%. Also, the growth was -6.66% (active) in [13]; 53.5% in assay [14]; 61.8% in assay [15]; 39% in assay [16]; 55.1% in assay [17]; 73.4% in [18].

As for `Cc1[nH]c2ccc(F)cc2c1CCNC(=O)C1CCN(C(=O)c2ccc(-c3ccccc3)cc2)CC1`, the growth in assay [1] was 71.6%; in assay [2], 44.2%; in assay [3], 64.1%; in [4], 36.5%; in assay [5], 52.6%; in [7] it was 54.1%. Also, the growth was 26.9% in assay [8]; 8.16% (active) in assay [9]; 44.5% in [10]; 56.3% in assay [11]; 90.1% in assay [12]; 44.7% in [13]. Besides, the growth is 63.8% in assay [14]; 67.1% in [15]; 63.8% in [16]; 72.7% in [17]; 49.6% in assay [18].

Turning to `Cc1ccc(=O)n(-c2ccc(Br)cc2F)c1`, the growth in assay [1] is 116%; in assay [2] it was 99.5%; in [3], 107%; in [4], 90.7%; in assay [5] it was 94.6%; in assay [6], 84%. Further, the growth in [7] was 99.9%; in assay [8] it was 108%; in assay [9], 108%; in assay [10], 101%; in [11] it was 99%; in assay [12], 105%. The growth was 97.3% in [13]; 97.6% in [15]; 109% in [16]; 100% in [17]; 104% in [18].

For `CCCN1C(=O)CSC1=Nc1ccc2cc3ccc(N=C4SCC(=O)N4CCC)cc3nc2c1`, the growth is 38.1% in assay [1]; 33.8% in assay [2]; 75% in [3]; 56.8% in assay [19]; 36.4% in assay [5]; 36% in assay [20]. The growth in assay [6] was 63.4%; in assay [8], -18.8% (active); in assay [10] it was 1.65% (active); in assay [11], 37.2%; in [12], 89.2%; in [13], 15.3%. For the same compound, the growth is 51% in [16], 31.6% in assay [17] and 24.5% in assay [18].

Regarding `COc1ccc(C(=O)NC(=O)Nc2ccc3c(c2)NC(=O)/C3=C\c2[nH]c(C)c(CCC(=O)O)c2C)c(F)c1`, the growth in assay [1] is -0.585% (active); in assay [2] it was 73.1%; in [3], 39.7%; in [4], 55.6%; in [5], 67%; in assay [7] it was 12.2%. For the same compound, the growth was 54.6% in [8]; 18.8% in assay [9]; 13% in assay [10]; 8.62% (active) in [11]; 64.4% in [12]; 77% in assay [13]. The growth in assay [14] is 56.6%; in assay [15], 43%; in assay [16] it was 23.4%; in [17], -5.02% (active); in assay [18], 88.7%.

As for `COc1ccc(CNc2nc3ccccc3c3c(=O)c4ccccc4sc23)cc1OC`, the growth was 102% in assay [1]; 84.3% in assay [2]; 82.5% in [3]; 85% in assay [4]; 40.2% in assay [5]; 64.2% in [6]. For the same compound, the growth in [7] was 84.8%; in [8], 86.6%; in [9] it was 65.3%; in assay [10] it was 87.3%; in assay [11] it was 64.8%; in [12] it was 97.2%. The growth is 62.1% in assay [13]; 81.9% in assay [14]; 80.6% in assay [15]; 82.6% in [16]; 65.8% in assay [17]; 74.3% in assay [18].

For `Fc1ccc(Nc2ncnc3ccc(-c4cn[nH]c4)cc23)cc1Cl`, the growth in [1] was 45.3%; in assay [2] it was 22.4%; in assay [3], 56.8%; in [4] it was 45.6%; in assay [5], 26.1%; in assay [6], 7.79% (active). Further, the growth is 75.3% in assay [7]; 56.7% in assay [8]; 0.823% (active) in assay [9]; 38.9% in [10]; 44.1% in assay [11]; 75.7% in assay [12]. Further, the growth in assay [13] is 55.5%; in assay [14] it was -11.6% (active); in assay [15], 5.6% (active); in assay [16] it was 50.6%; in [17], 31.4%; in assay [18], 51.6%.

Consider `c1ccc([Se]CCCN2CCN(CCC[Se]c3ccccc3)CC2)cc1`, for which the growth was 121% in assay [1]; 1.25% (active) in [2]; 104% in assay [3]; 129% in assay [19]; 100% in assay [5]; -23.6% (active) in [20]. In addition, the growth in assay [6] is 116%; in assay [7], 105%; in assay [8], 127%; in [9], 126%; in [11], 119%; in assay [12] it was 121%. The growth in assay [13] is 101%; in assay [14] it was 113%; in [16], 116%; in assay [17], 110%; in assay [18], 101%.

With `COc1ccc(-c2[nH]c3ccccc3c2/C=C(\C#N)S(=O)(=O)c2ccccc2)cc1`, the growth in [1] was 76.5%; in assay [2], 14.1%; in assay [3], 42.2%; in [19] it was 91.7%; in [5] it was 51%; in [20], -14.3% (active). Moreover, the growth is 2.31% (active) in assay [6]; 8.07% (active) in assay [7]; 6.08% (active) in assay [8]; 1.93% (active) in assay [9]; 44.4% in assay [11]; 32.2% in assay [12]. Further, the growth is -14.3% (active) in [13]; 29.2% in [14]; 32.7% in assay [15]; -35.7% (active) in assay [16]; 23.8% in assay [17]; 0.134% (active) in assay [18].
